The values below are quoted from earlier work in PubChem BioAssay AID977611.

Among all 3,900 compounds or so, about 3,900 (100%) were called active. Cut-off not given; nearly all actives show Kd up to about 4200 µM. So high a share suggests a set chosen from earlier hits. The list shows a part of the results. Starred links: 1 amine or outer side, 2 acyl side, 3 side chain; linkers in the order of their positions; H or OH if unused. *1 amine or outer side, *2 acyl side, *3 side chain or, on linkers, in order; H or OH if unused. Where a SMILES comes first, the peptide text is derived from it. Non-standard residues stand in square brackets, D forms with d. Square brackets hold non-standard residues; d marks the D form. Residues, ends and D or L forms follow the SMILES beside them. Peptide text beside a SMILES is read from it. [ ]: non-standard residue; d: D form. The star is where a group is joined. X1 = O=C([C@@H]1CC[C@H](O)N1[*:1])[*:2]; Orn(CH(NH2)2) = NC(N)NCCC[C@H](N)C(=O)O; Lys(Me2) = CN(C)CCCC[C@H](N)C(=O)O; Lys(Me) = CNCCCC[C@H](N)C(=O)O; Butyryl = CCCC(=O)*

This data set in a line: PubChem AID 977611. The following applies: PDB protein-ligand complexes, literature Kd.

As for `C[C@H](N)C(=O)N[C@@H](CCCN=C(N)N)C(=O)N[C@H](C(=O)N[C@@H](CCCCN)C(=O)N[C@@H](CCC(N)=O)C(=O)N[C@H](C(=O)N[C@@H](C)C(=O)N[C@@H](CCCN=C(N)N)C(=O)N[C@@H](CCCCN)C(=O)N[C@@H](CO)C(=O)N[C@H](C(=O)NCC(=O)O)[C@@H](C)O)[C@@H](C)O)[C@@H](C)O`, the Kd (protein: histone acetyltransferase Hat1p/Hat2p/H4 peptide complex, PDB entry 4psx) was 0.34 µM (active). For the molecule H-TKQTARK(Ac)S-NH2, under “protein: Protein AF-9 AF9 YEATS, PDB entry 4tmp”, the Kd is 3.7 µM (active).

For `CCCC(=O)NCCCC[C@H](NC(=O)[C@]1([C@@H](C)O)N[C@@](O)([C@@H](N)CCCN=C(N)N)O1)C(=O)N[C@@H](CCC(N)=O)C(=O)N[C@H](C(=O)N[C@@H](C)C(=O)N[C@@H](CCCN=C(N)N)C(=O)O)[C@@H](C)O` (H-[X1]K(Butyryl)QTAR-OH), the Kd (protein: NAD-DEPENDENT PROTEIN DEACETYLASE SIRTUIN-3, MITOCHONDRIAL Sirt3, PDB entry 4v1c) was 25.1 µM (active). Take `C[C@H](N)C(=O)N[C@@H](CCCN=C(N)N)C(=O)N[C@H](C(=O)N[C@@H](CCCCN)C(=O)N[C@@H](CCC(N)=O)C(=O)N[C@H](C(=O)N[C@@H](C)C(=O)N[C@@H](CCCN=C(N)N)C(=O)N[C@@H](CCCCN)C(=O)N[C@@H](CO)C(=O)O)[C@@H](C)O)[C@@H](C)O`: the Kd (protein: DNA (cytosine-5)-methyltransferase 3A DNMT3A-DNMT3L, PDB entry 4u7t) was 2.14 µM (active).

For H-ARTAA-OH, the Kd (protein: WD repeat-containing protein 5 WDR5, PDB entry 4o45) was 70 µM (active). In the case of `C[C@H](N)C(=O)N[C@@H](C)C(=O)N[C@@H](C)C(=O)N[C@@H](C)C(=O)N[C@@H](C)C(=O)N[C@@H](C)C(=O)N[C@@H](C)C(=O)N[C@@H](C)C(=O)N[C@@H](C)C(=O)N[C@@H](C)C(=O)O`, the Kd (protein: Transportin 1 (Trn1), PDB entry 2z5o) is 1 µM (active). In the case of `CNCCCC[C@H](NC(=O)[C@H](CCCNC(N)N)NC(=O)[C@H](C)NC(=O)[C@@H](NC(=O)[C@H](CCC(N)=O)NC(=O)[C@H](CCCCNC)NC(=O)[C@@H](N)[C@@H](C)O)[C@@H](C)O)C(=O)N[C@@H](CO)C(=O)N[C@H](C(=O)O)[C@@H](C)O` (H-T[Lys(Me)]QTA[Orn(CH(NH2)2)][Lys(Me)]ST-OH), the Kd (protein: SAWADEE HOMEODOMAIN HOMOLOG 1, PDB entry 4iuv) is 1.9 µM (active). Take `C[C@H](NC(=O)[C@@H](NC(=O)[C@H](CCC(N)=O)NC(=O)[C@H](CCCCN)NC(=O)[C@@H](N)[C@@H](C)O)[C@@H](C)O)C(=O)N[C@@H](CCCNC(N)N)C(=O)N[C@@H](CCCCN(C)C)C(=O)N[C@@H](CO)C(=O)O` (H-TKQTA[Orn(CH(NH2)2)][Lys(Me2)]S-OH): the equilibrium dissociation constant (Kd) (protein: SAWADEE HOMEODOMAIN HOMOLOG 1, PDB entry 4iut) is 1.9 µM (active). With `CNCCCC[C@H](NC(=O)[C@H](CCCNC(N)N)NC(=O)[C@H](C)NC(=O)[C@@H](NC(=O)[C@H](CCC(N)=O)NC(=O)[C@H](CCCCN)NC(=O)[C@@H](N)[C@@H](C)O)[C@@H](C)O)C(=O)N[C@@H](CO)C(=O)O` (H-TKQTA[Orn(CH(NH2)2)][Lys(Me)]S-OH), for the setting “protein: SAWADEE HOMEODOMAIN HOMOLOG 1, PDB entry 4iuu”, the Kd was 2.22 µM (active). Consider `CC(C)C[C@H](NC(=O)[C@H](CCCNC(N)N)NC(=O)[C@@H](NC(=O)[C@H](CC(=O)O)NC(=O)[C@@H](N)CCC(N)=O)[C@@H](C)O)C(=O)O` (HELM PEPTIDE1{Q.D.T.[NC(N)NCCC[C@H](N[*:1])C(=O)[*:2]].L}$$$$V2.0), for which the Kd is, setting by setting: (protein: Na(+)/H(+) exchange regulatory cofactor NHE-RF1, PDB entry 2m0u) 0.365 µM (active); (protein: Na(+)/H(+) exchange regulatory cofactor NHE-RF1, PDB entry 2m0v) 1.08 µM (active). Take `CSCC[C@H](NC(=O)[C@H](CC(C)C)NC(=O)[C@H](C)NC(=O)[C@H](CC(=O)O)NC(=O)[C@H](CC(C)C)NC(=O)[C@H](C)NC(=O)[C@H](C)NC(=O)[C@@H](NC(=O)[C@H](C)NC(=O)[C@H](C)N)[C@@H](C)O)C(=O)N[C@@H](C)C(=O)N[C@@H](CO)C(=O)N[C@@H](CC(C)C)C(=O)O` (H-AATAALDALMASL-OH): the Kd (protein: Protein-tyrosine kinase 2-beta, Pyk2 FAT domain, PDB entry 3u3f) was 8 µM (active).

With `CC(C)[C@H](NC(=O)[C@H](CCC(N)=O)NC(=O)[C@@H](NC(=O)[C@H](CCC(=O)O)NC(=O)[C@H](CCCNC(N)N)NC(=O)[C@H](CCCNC(N)N)NC(=O)[C@@H](NC(=O)[C@H](CCCNC(N)N)NC(=O)[C@H](CO)NC(=O)[C@H](CO)NC(=O)[C@@H](N)CCCNC(N)N)[C@@H](C)O)[C@@H](C)O)C(=O)O` (H-[Orn(CH(NH2)2)]SS[Orn(CH(NH2)2)]T[Orn(CH(NH2)2)][Orn(CH(NH2)2)]ETQV-OH), for the setting “protein: second PDZ domain of MAGI-1 (Membrane-associated guanylate kinase), PDB entry 2kpl”, the Kd was 0.23 µM (active). Regarding `CC(C)C[C@H](NC(=O)[C@H](C)NC(=O)[C@H](CC(=O)O)NC(=O)[C@H](CC(C)C)NC(=O)[C@@H](N)CC(=O)O)C(=O)N[C@@H](CC(C)C)C(=O)N[C@@H](C)C(=O)N[C@@H](CC(=O)O)C(=O)N[C@@H](CC(C)C)C(=O)N[C@@H](CCC(=O)O)C(=O)O` (H-DLDALLADLE-OH), the Kd (protein: Alpha-parvin, PDB entry 2k2r) was 1300 µM (active). `CC(C)C[C@H](NC(=O)[C@H](C)NC(=O)[C@H](C)NC(=O)[C@H](CC(C)C)NC(=O)[C@H](CCCNC(N)N)NC(=O)[C@H](CCCNC(N)N)NC(=O)[C@H](CO)NC(=O)[C@H](CC(C)C)NC(=O)[C@H](CCC(N)=O)NC(=O)[C@H](CC(=O)O)NC(=O)[C@@H](N)CCC(=O)O)C(=O)N[C@@H](CCCNC(N)N)C(=O)N[C@@H](CC(N)=O)C(=O)O` (H-EDQLS[Orn(CH(NH2)2)][Orn(CH(NH2)2)]LAAL[Orn(CH(NH2)2)]N-OH): the Kd (protein: Vacuolar protein sorting-associating protein 4A, PDB entry 2jq9) is 33.4 µM (active). As to `CSCC[C@H](NC(=O)[C@H](CC(C)C)NC(=O)[C@H](CCC(=O)O)NC(=O)[C@H](CC(=O)O)NC(=O)[C@H](CC(C)C)NC(=O)[C@H](CCC(=O)O)NC(=O)[C@H](CCCNC(N)N)NC(=O)[C@@H](N)[C@@H](C)O)C(=O)N[C@@H](C)C(=O)N[C@@H](CO)C(=O)N[C@@H](CC(C)C)C(=O)N[C@@H](CO)C(=O)O` (H-T[Orn(CH(NH2)2)]ELDELMASLS-OH), the Kd was 4 µM (active) (protein: Focal Adhesion Targeting Domain(FAT), PDB entry 1ow6) and 4 µM (active) (protein: Focal Adhesion Targeting Domain(FAT), PDB entry 1ow7).

Turning to `CC(C)C[C@H](NC(=O)[C@H](CCC(=O)O)NC(=O)[C@H](CC(C)C)NC(=O)[C@H](CC(C)C)NC(=O)[C@H](CC(C)C)NC(=O)[C@H](CCCNC(N)N)NC(=O)[C@H](CC(=O)O)NC(=O)[C@H](CC(C)C)NC(=O)[C@H](CCC(=O)O)NC(=O)[C@H](CO)NC(=O)[C@@H](N)CC(C)C)C(=O)N[C@@H](CC(N)=O)C(=O)O` (H-LSELD[Orn(CH(NH2)2)]LLLELN-OH), the Kd (protein: Focal Adhesion Targeting Domain(FAT), PDB entry 1ow8) is 4 µM (active). For the molecule `CC(C)[C@H](NC(=O)[C@H](CCC(N)=O)NC(=O)[C@@H](NC(=O)[C@H](CCC(=O)O)NC(=O)[C@H](CC(N)=O)NC(=O)[C@H](CCCNC(N)N)NC(=O)[C@H](CCC(N)=O)NC(=O)[C@H](CCCNC(N)N)NC(=O)[C@@H](NC(=O)[C@H](CCCNC(N)N)NC(=O)[C@@H]1CC[C@H](O)N1)[C@@H](C)O)[C@@H](C)O)C(=O)O` (H-[X1][Orn(CH(NH2)2)]T[Orn(CH(NH2)2)]Q[Orn(CH(NH2)2)]NETQV-OH), the Kd (protein: Disks large homolog 1, PDB entry 2m3m) is 9.63 µM (active).
